Structures are written as SMILES. Counter-ions that a name gives are not always drawn.

The first assay relates to 786-O. The assay is described as follows: Euclidean distance of Cell Painting phenotypic profile (signed KS, 77 features) to DMSO centroid (dimensionless distance); 5 or 10 uM (library dependent); higher = stronger phenotypic change vs DMSO (phenoactivity). The note with it: 48 h. In short, it runs like this: (§1)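 At 10 or 5 uM, as set by the library, and 0.1% DMSO final, compounds were applied for 48 h to five cancer lines and one healthy fibroblast line. Stained cells were imaged confocally at 20X in 9 fields per well, and Harmony extracted 77 features scored as signed Kolmogorov-Smirnov statistics against vehicle wells on the same plate. Profiles underwent plate-position correction, correlation weighting and replicate averaging at the top dose. Phenoactivity is the Euclidean distance from each such profile to the median vehicle profile.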
For `O=C1NC(=O)C(c2ccccc2)(c2ccccc2)N1` [Phenytoin], the Euclidean distance was found to be 0.857.

Regarding `O=C(O)CCCN1CCC(O[C@@H](c2ccc(Cl)cc2)c2ccccn2)CC1` [Bepotastine], the Euclidean distance was 0.883.

Take `CCC[C@@H]1C[C@@H](C(=O)N[C@@H]([C@H]2O[C@H](SC)[C@H](O)[C@@H](O)[C@H]2O)[C@@H](C)O)N(C)C1` [Lincomycin HCl]: the Euclidean distance amounted to 1.49.

The compound `CCCCCCCN(CC)CCCC(O)c1ccc(NS(C)(=O)=O)cc1` (stereo unspecified) [Ibutilide Fumarate] displayed an Euclidean distance of 1.19.

On to `CCCCCCCCCC(=O)OC1(c2ccc(Cl)cc2)CCN(CCCC(=O)c2ccc(F)cc2)CC1` [Haloperidol Decanoate], for which the Euclidean distance was 0.828.

`Nc1ccc(S(=O)(=O)c2ccc(N)cc2)cc1` [Dapson] gave an Euclidean distance of 1.45.

With `CC(=O)OCC(=O)[C@@]12N=C(C)O[C@@H]1C[C@H]1[C@@H]3CCC4=CC(=O)C=C[C@]4(C)[C@H]3[C@@H](O)C[C@@]12C` [Deflazacort], the Euclidean distance was found to be 1.27.

Turning to `COCCNCCc1cccc(Nc2ncc3c(n2)-c2ccccc2[C@H](c2ccccc2F)C3)c1` [Derazantinib(ARQ-087)], the Euclidean distance is 6.37.

Regarding `CC(C)/N=c1\cc2n(-c3ccc(Cl)cc3)c3ccccc3nc-2cc1Nc1ccc(Cl)cc1` [Clofazimine], the Euclidean distance is 1.02.

`COc1ccc(Cl)cc1NC(=O)Nc1cc(C)nc2ccccc12`: the Euclidean distance worked out at 1.14.

Regarding `Cc1cccc(-c2[nH]c(C(C)(C)C)nc2-c2ccc3nccnc3c2)n1`, the Euclidean distance is 1.56.

`O=S(=O)(O)c1cc(O)ccc1O` [Ethamsylate] yielded an Euclidean distance of 0.716.

Consider `CCOC(=O)c1ccc(N2NC(=O)C(=Cc3ccc([N+](=O)[O-])o3)C2=O)cc1`, for which the Euclidean distance came to 1.51.

`CN(CCCCCCCCCCN(C)C(=O)Oc1cccc([N+](C)(C)C)c1)C(=O)Oc1cccc([N+](C)(C)C)c1` [Demecarium Bromide] showed an Euclidean distance of 0.786.

For `O=[N+]([O-])c1cn2c(n1)OC[C@@H](OCc1ccc(OC(F)(F)F)cc1)C2`, the Euclidean distance worked out at 1.49.

The compound `COc1cc2nccc(Oc3ccc(NC(=O)C4(C(=O)Nc5ccc(F)cc5)CC4)cc3)c2cc1OC` [Cabozantinib malate (XL184)] came in with an Euclidean distance of 1.85.

Consider `Cc1cnc(Nc2ccc(N3CCN(C)CC3)cc2)nc1Nc1cccc(S(=O)(=O)NC(C)(C)C)c1`, for which the Euclidean distance came out at 3.77.

For the compound `Cc1cc(O)c(C(=O)N[C@@H](C(=O)N[C@@H]2C(=O)N3C(C(=O)O)=C(CSc4nnnn4C)CS[C@H]23)c2ccc(O)cc2)cn1` [Cefpiramide sodium], the Euclidean distance was found to be 0.849.

`CCCCCCCCCCCCCCCCOP(=O)([O-])OCC[N+](C)(C)C` [Miltefosine] came in with an Euclidean distance of 1.74.

Regarding `CCCc1cc(=O)[nH]c(=S)[nH]1` [Propylthiouracil], the Euclidean distance is 0.782.

`CC(NC(=O)c1ccccc1/N=C/c1c(O)ccc2ccccc12)c1ccccc1` (stereo unspecified) [Sirtinol]: the Euclidean distance was 0.539.

As for `N#C/C(=C(/N)Sc1ccc(N)cc1)c1ccccc1C(F)(F)F`, the Euclidean distance stood at 0.949.

On to `CCOc1ccc(C[C@H]2NC(=O)CCSSC[C@@H](C(=O)N3CCC[C@H]3C(=O)N[C@@H](CCCN)C(=O)NCC(N)=O)NC(=O)[C@H](CC(N)=O)NC(=O)[C@H]([C@@H](C)O)NC(=O)[C@H]([C@@H](C)CC)NC2=O)cc1` [Atosiban Acetate], for which the Euclidean distance was found to be 1.21.

`COC(=O)C1=CO[C@@H](O[C@@H]2O[C@H](CO)[C@@H](O)[C@H](O)[C@H]2O)[C@@H]2C(CO)=CC[C@H]12` [Geniposide] came in with an Euclidean distance of 0.724.

Compound `C[N+](C)(C)NCCC(=O)[O-]` [Mildronate] showed an Euclidean distance of 1.41.

`CNC(=O)c1ccccc1Nc1nc(Nc2ccc(N3CCOCC3)cc2OC)ncc1Cl` registered an Euclidean distance of 2.97.

`OC[C@H]1O[C@@H](c2ccc(Cl)c(Cc3ccc(O[C@H]4CCOC4)cc3)c2)[C@H](O)[C@@H](O)[C@@H]1O` returned an Euclidean distance of 0.965.

The subject of a further assay is A549. The assay is described as above. The note with it: 48 h. In short, it runs like this: as §1
Turning to `CC[C@H]1OC(=O)[C@@](C)(F)C(=O)[C@H](C)[C@@H](O[C@@H]2O[C@H](C)C[C@H](N(C)C)[C@H]2O)[C@](C)(OC)C[C@@H](C)C(=O)[C@H](C)[C@H]2N(CCCCn3cc(-c4cccc(N)c4)nn3)C(=O)O[C@]12C` [Solithromycin], the Euclidean distance worked out at 1.89.

In turn, `CN1CCCC(n2nc(Cc3ccc(Cl)cc3)c3ccccc3c2=O)CC1` (stereo unspecified) [Azelastine HCl] came in with an Euclidean distance of 0.991.

Take `C[C@H](O)[C@H](O)[C@H]1CNc2[nH]c(N)nc(=O)c2N1` [Sapropterin Dihydrochloride]: the Euclidean distance worked out at 0.501.

For the compound `CN(C)c1ccc(C(=C2C=CC(=[N+](C)C)C=C2)c2ccc(N(C)C)cc2)cc1` [Crystal Violet], the Euclidean distance worked out at 2.83.

Consider `Cc1cccc(-c2[nH]c(C(C)(C)C)nc2-c2ccc3c(c2)OCO3)n1`, for which the Euclidean distance was found to be 1.76.

Regarding `CCCCC1=NC2(CCCC2)C(=O)N1Cc1ccc(-c2ccccc2S(=O)(=O)Nc2noc(C)c2C)c(COCC)c1`, the Euclidean distance amounted to 0.599.

For `COC(c1ccccc1)(c1ccccc1)[C@H](Oc1nc(C)cc(C)n1)C(=O)O` [Ambrisentan], the Euclidean distance was determined as 0.738.

As for `CCN1CCC[C@H]1CNC(=O)c1cc(S(N)(=O)=O)ccc1OC` [Levosulpiride], the Euclidean distance is 0.793.

`CCCOC(C(=O)OC1CCN(C)CC1)(c1ccccc1)c1ccccc1` [Propiverine hydrochloride]: the Euclidean distance was 1.08.

In the case of `O=C(O)CCC(=O)c1ccc(-c2ccccc2)cc1` [Fenbufen], the Euclidean distance turned out to be 1.6.

Compound `O=C(Nc1ccccc1Br)N[C@@H]1CCN(c2ccc(C(F)(F)F)cn2)C1` had an Euclidean distance of 0.999.

Consider `C[C@]12CC[C@H](O)CC1=CC[C@@H]1[C@@H]2CC[C@]2(C)C(n3cnc4ccccc43)=CC[C@@H]12` [Galeterone], for which the Euclidean distance came to 1.11.

`O=C1NC(=O)C(c2ccccc2)(c2ccccc2)N1` [Phenytoin] yielded an Euclidean distance of 0.495.

In the case of `O=C(O)CCCN1CCC(O[C@@H](c2ccc(Cl)cc2)c2ccccn2)CC1` [Bepotastine], the Euclidean distance is 0.582.

In the case of `CCC[C@@H]1C[C@@H](C(=O)N[C@@H]([C@H]2O[C@H](SC)[C@H](O)[C@@H](O)[C@H]2O)[C@@H](C)O)N(C)C1` [Lincomycin HCl], the Euclidean distance came out at 0.984.

In the case of `CCCCCCCN(CC)CCCC(O)c1ccc(NS(C)(=O)=O)cc1` (stereo unspecified) [Ibutilide Fumarate], the Euclidean distance turned out to be 0.555.

On to `CCCCCCCCCC(=O)OC1(c2ccc(Cl)cc2)CCN(CCCC(=O)c2ccc(F)cc2)CC1` [Haloperidol Decanoate], for which the Euclidean distance stood at 1.13.

Consider `Nc1ccc(S(=O)(=O)c2ccc(N)cc2)cc1` [Dapson], for which the Euclidean distance came out at 2.62.

`CC(=O)OCC(=O)[C@@]12N=C(C)O[C@@H]1C[C@H]1[C@@H]3CCC4=CC(=O)C=C[C@]4(C)[C@H]3[C@@H](O)C[C@@]12C` [Deflazacort] showed an Euclidean distance of 1.84.

The compound `COCCNCCc1cccc(Nc2ncc3c(n2)-c2ccccc2[C@H](c2ccccc2F)C3)c1` [Derazantinib(ARQ-087)] gave an Euclidean distance of 4.25.

With `CC(C)/N=c1\cc2n(-c3ccc(Cl)cc3)c3ccccc3nc-2cc1Nc1ccc(Cl)cc1` [Clofazimine], the Euclidean distance is 1.1.

In turn, `COc1ccc(Cl)cc1NC(=O)Nc1cc(C)nc2ccccc12` yielded an Euclidean distance of 1.85.

In turn, `Cc1cccc(-c2[nH]c(C(C)(C)C)nc2-c2ccc3nccnc3c2)n1` displayed an Euclidean distance of 1.18.

Take `O=S(=O)(O)c1cc(O)ccc1O` [Ethamsylate]: the Euclidean distance was determined as 0.847.

For `CCOC(=O)c1ccc(N2NC(=O)C(=Cc3ccc([N+](=O)[O-])o3)C2=O)cc1`, the Euclidean distance is 1.47.

Take `CN(CCCCCCCCCCN(C)C(=O)Oc1cccc([N+](C)(C)C)c1)C(=O)Oc1cccc([N+](C)(C)C)c1` [Demecarium Bromide]: the Euclidean distance was determined as 0.898.

`O=[N+]([O-])c1cn2c(n1)OC[C@@H](OCc1ccc(OC(F)(F)F)cc1)C2` had an Euclidean distance of 1.06.

For the compound `COc1cc2nccc(Oc3ccc(NC(=O)C4(C(=O)Nc5ccc(F)cc5)CC4)cc3)c2cc1OC` [Cabozantinib malate (XL184)], the Euclidean distance was 2.98.

`Cc1cnc(Nc2ccc(N3CCN(C)CC3)cc2)nc1Nc1cccc(S(=O)(=O)NC(C)(C)C)c1` returned an Euclidean distance of 4.93.

In turn, `Cc1cc(O)c(C(=O)N[C@@H](C(=O)N[C@@H]2C(=O)N3C(C(=O)O)=C(CSc4nnnn4C)CS[C@H]23)c2ccc(O)cc2)cn1` [Cefpiramide sodium] registered an Euclidean distance of 1.35.

As for `CCCCCCCCCCCCCCCCOP(=O)([O-])OCC[N+](C)(C)C` [Miltefosine], the Euclidean distance was 1.27.

`CCCc1cc(=O)[nH]c(=S)[nH]1` [Propylthiouracil] had an Euclidean distance of 1.25.

In turn, `CC(NC(=O)c1ccccc1/N=C/c1c(O)ccc2ccccc12)c1ccccc1` (stereo unspecified) [Sirtinol] displayed an Euclidean distance of 0.747.

`N#C/C(=C(/N)Sc1ccc(N)cc1)c1ccccc1C(F)(F)F` displayed an Euclidean distance of 1.46.

Turning to `CCOc1ccc(C[C@H]2NC(=O)CCSSC[C@@H](C(=O)N3CCC[C@H]3C(=O)N[C@@H](CCCN)C(=O)NCC(N)=O)NC(=O)[C@H](CC(N)=O)NC(=O)[C@H]([C@@H](C)O)NC(=O)[C@H]([C@@H](C)CC)NC2=O)cc1` [Atosiban Acetate], the Euclidean distance stood at 1.46.

The compound `COC(=O)C1=CO[C@@H](O[C@@H]2O[C@H](CO)[C@@H](O)[C@H](O)[C@H]2O)[C@@H]2C(CO)=CC[C@H]12` [Geniposide] returned an Euclidean distance of 0.87.

Compound `C[N+](C)(C)NCCC(=O)[O-]` [Mildronate] yielded an Euclidean distance of 1.05.

Take `CNC(=O)c1ccccc1Nc1nc(Nc2ccc(N3CCOCC3)cc2OC)ncc1Cl`: the Euclidean distance was found to be 3.02.

Compound `OC[C@H]1O[C@@H](c2ccc(Cl)c(Cc3ccc(O[C@H]4CCOC4)cc3)c2)[C@H](O)[C@@H](O)[C@@H]1O` returned an Euclidean distance of 0.753.
